# Assay outcomes (PubChem BioAssay)
# Rows were chosen to be rich in hits. Some 1.6% of all compounds tested hit in one or more screens of this group.
# MLLE-PAM2 inh = inhibitors of microRNA-mediated deadenylation, human PABP1 MLLE binding; P11940; GST-MLLE / FITC-PAM2 fluorescence polarization; inhibition, % at 20 µM; 360,000 compounds, 0.36% hits; in the data active = inhibition above about 35%, passing the limit was not always enough
# Target sequence (P11940 whole entry, looked up): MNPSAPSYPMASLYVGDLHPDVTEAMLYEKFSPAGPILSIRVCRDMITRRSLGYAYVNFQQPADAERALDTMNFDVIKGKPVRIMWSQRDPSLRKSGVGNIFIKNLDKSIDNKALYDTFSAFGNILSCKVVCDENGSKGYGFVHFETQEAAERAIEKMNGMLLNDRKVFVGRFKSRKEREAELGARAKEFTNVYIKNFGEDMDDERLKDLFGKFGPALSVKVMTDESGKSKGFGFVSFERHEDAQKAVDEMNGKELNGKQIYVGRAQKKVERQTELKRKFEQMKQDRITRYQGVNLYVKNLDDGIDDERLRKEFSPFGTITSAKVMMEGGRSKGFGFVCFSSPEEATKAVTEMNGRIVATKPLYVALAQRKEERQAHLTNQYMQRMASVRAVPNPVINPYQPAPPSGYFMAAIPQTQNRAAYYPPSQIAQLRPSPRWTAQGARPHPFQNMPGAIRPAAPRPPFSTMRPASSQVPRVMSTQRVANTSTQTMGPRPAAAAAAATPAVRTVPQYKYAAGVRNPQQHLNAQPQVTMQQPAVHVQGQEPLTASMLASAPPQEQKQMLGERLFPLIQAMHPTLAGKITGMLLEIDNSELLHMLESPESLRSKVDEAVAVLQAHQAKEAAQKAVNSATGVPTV
# eIF4H FP inh = inhibitors of RNA binding by human eIF4H. eIF4H fluorescence polarization binding assay. inhibition, % at 35 µM. 290,000 compounds, 0.94% hits. AID 2012;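 also: calls also rest on retests at 20 µM and on dose response follow-up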
# PABP FP inh = blocks human PABP binding to poly(A) RNA; inhibition, % at 35 µM; AID 2014; fluorescence polarization; 290,000 compounds, 1% hits; P11940;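 also: calls also rest on retests at 20 µM and on dose response follow-up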
# PERK inhibitor = inhibitors of human PERK kinase; AID 1416; Q9NZJ5; CHO PERK-DD fusion, SEAP luminescence translation reporter; 220,000 compounds, 0.17% hits; inhibition, % at 5.6 µM;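 active = inhibition above the mean inhibition of all tested compounds plus 3 SD, set separately per screening campaign, cut at about 2.9% in these data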;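 also: PERK kinase domain activated by AP20187 dimerizer at 100 nM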
# eIF4E 4G PPI = eIF4E/eIF4G interaction inhibition in translation initiation | TR-FRET eIF4E-eIF4GI(517-606) binding, 2 h | inhibition, % at 21.7 µM | 220,000 compounds, 0.37% hits | AID 782;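 active = inhibition above about 30%, limit read from the data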
# A number is an active result; 0 = inactive; ? = inconclusive; - = not tested or not shown; + = active, no number; [ ] = another dose, or the depositor's remark. Unless noted, no rule for the calls is given here.
SMILES,MLLE-PAM2 inh,eIF4H FP inh,PABP FP inh,PERK inhibitor,eIF4E 4G PPI
NS(=O)(=O)c1ccc(-c2ccc(/C=N/Nc3ccc(C(=O)O)cc3)o2)cc1,0,56.4,0,3.0,0
CCOc1ccc(/C=C2\SC(=S)N(NS(=O)(=O)c3ccccc3)C2=O)cc1OC,0,0,0,0,0
O=c1c2[nH]c3ccccc3c2nc2n1CCCS2,0,0,0,0,0
Oc1c(C(c2ccccc2Cl)N2CCCC2)ccc2cccnc12 (stereo not drawn),0,0,0,0,0
Cc1ccccc1NC(=O)CSc1ccc(-c2ccco2)nn1,0,?,0.3,0,0
CCN1CCc2c(sc3c2c(NCc2ccco2)nc2nnnn23)C1,0,57,81,0,0
O=C(NNc1ccc([N+](=O)[O-])cc1)Nc1ccccc1,0,0,0,-,-
COc1ccccc1CNC(=O)CSC1=NCCS1,41.2,0,0,0,0
Cc1n[nH]c(=O)c2c(NC(=O)CSc3c(Cl)cccc3Cl)oc(C)c12,43.1,-,-,-,-
O=C(NC1CC1)C1CCN(C2CCN(C(=O)Cc3ccc(F)cc3)CC2)CC1,0,0,0,0,0
COC(=O)c1ccccc1NC(=O)COC(=O)c1ccc(C)c(NC(=O)c2ccco2)c1,0,0,0,0,86[fluorescence artefact?]
CN(C)c1oc(-c2ccccc2[N+](=O)[O-])nc1C#N,42,0,0,0,0
Cn1cc(/C=N/NC(=O)c2ccccc2O)c2ccccc21,0,0,0,-,-
NCCCCC(N)c1cn([C@@H](CCC(=O)O)C(=O)N2CCNCC2)nn1 (stereo partly drawn),0,-,-,-,-
COc1ccc(OCC(=O)Nc2ccccc2C(=O)N2CCOCC2)cc1,0,+,90,0,0
CCNC(=S)NS(=O)(=O)c1ccc(C)cc1,41,0,0,0,0
N/C(=N\OC(=O)c1ccc(Br)o1)c1cccnc1,0,0,0,0,0
O=S(=O)(O)c1ccc(NN=Cc2ccccc2O)cc1,0,-,-,-,-
CCOC(=O)/C(C#N)=N\Nc1cc(Cl)ccc1OC,0,?,?,0,0
O=C(Nc1ccc(F)cc1)NC1CCN(Cc2nnnn2Cc2ccco2)CC1,0,74.3,52.6,0,0
COc1ccc(C(CNC(=O)/C=C/c2c(Cl)nc3ccccn23)N(C)C)cc1 (stereo not drawn),0,7.6,66.2,0,0
COc1ccc(C(=O)COC(=O)c2cccnc2Cl)c(OC)c1,0,59,0,0,0
COc1cccc(NS(=O)(=O)c2ccc(Br)s2)c1,0,0,0,0,0
COc1ccc(CC(=O)N/N=C/c2ccc(-c3ccc(F)cc3)o2)cc1OC,0,0,0,0,0
COc1ccc(/C=N/NC(=O)CSc2n[nH]c(=O)[nH]c2=O)cc1,0,0,0,0,0
SMILES,MLLE-PAM2 inh,eIF4H FP inh,PABP FP inh,PERK inhibitor,eIF4E 4G PPI
Cc1cc(C(=O)N/N=C/c2cccc([N+](=O)[O-])c2)c(C)n1-c1ccccc1,0,0,0,0,0
Nc1nc(-c2ccc3c(c2)CCO3)cs1,0,0,91,0,0
O=C(O)CCn1c(-c2ccccn2)nc2ccccc21,0,91,0,-,-
Cc1ccc(CSc2nnc(-c3ccc(S(=O)(=O)N4CCCC4)cc3)o2)cc1,0,0,0,0,0
O=C(O)CCn1ccc2cc(S(=O)(=O)N3CCCCCC3)ccc21,0,0,0,-,-
Nc1n[nH]c(=S)n1/N=C1/C(=O)Nc2ccccc21,44.5,0,0,0,0
Cc1ccc(C(=O)NNC(=O)C2CCN(S(=O)(=O)c3ccc(C)cc3)CC2)cc1,0,0,0,0,0
Cc1ccc(-c2ccc(/C=N/NC(=S)Nc3ccccc3)o2)cc1[N+](=O)[O-],38.5,0,0,0,0
O=C(CN1C(=O)/C(=C/c2ccccc2Cl)SC1=S)NC1CCS(=O)(=O)C1 (stereo not drawn),39,0,0,-,-
CNC(=S)N/N=C/c1ccc(-c2ccc(C(=O)O)cc2)o1,0,53.5,20.6,0,0
COc1ccc2c(c1O)-c1ccccc1CCN(C)C2,0,0,0,0,0
Cc1ccc(CN(C)C(=O)COC(=O)CSc2ccc([N+](=O)[O-])cc2)cc1,43.3,-,-,-,-
Cc1ccc(NS(=O)(=O)c2cc3c4c(cccc4c2)C(=O)NC3=O)cc1C,0,0,38.9,0,0
O=c1[nH]ccc2c([N+](=O)[O-])cccc12,0,0,0,0,0
